In the supplement of paper PMC4166925:
± gives the standard deviation of the averaged measurements. In all, about 33,000 sequences were measured (“E-score (dimensionless, -0.5 to 0.5)”: median about -0.049, highest 2% from about 0.37 on). This excerpt belongs to a sample that is enriched for the highest values.

system: T1, PmTbr T-box DNA-binding domain (GST fusion); test: PBM E-score of 8-mer (E-score (dimensionless, -0.5 to 0.5)); Tbr is Tbrain of the sea star Patiria miniata (Pm) or the sea urchin Strongylocentrotus purpuratus (Sp); higher = stronger binding preference; settings: the construct has about 5 more residues each side
T1 sequence: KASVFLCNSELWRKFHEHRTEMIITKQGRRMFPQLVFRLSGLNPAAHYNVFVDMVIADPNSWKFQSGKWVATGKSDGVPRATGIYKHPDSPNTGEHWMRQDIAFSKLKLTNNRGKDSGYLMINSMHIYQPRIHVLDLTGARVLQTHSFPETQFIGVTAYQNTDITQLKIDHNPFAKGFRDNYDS
Experimental: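 Universal protein-binding microarray (Agilent AMADID 016060, 60-bp probes with a 35-bp variable region) incubated with 200 nM GST-fused Patiria miniata Tbr T-box DNA-binding domain (residues 272-466) in PBS pH 7.5. Scored for every ungapped 8-mer (given with its reverse complement) by the Universal PBM Analysis Suite as E-score (modified Wilcoxon-Mann-Whitney enrichment, range -0.5 to 0.5; >0.45 counts as bound) and Z-score of median probe intensity. Two replicate arrays (datasets 1 and 2).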
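Also: 200 nM protein in PBS on universal arrays averaged over duplicate arrays.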

Sequence	PBM E-score of 8-mer
CGGGCAGC	-0.0554 ± 0.0018
CACATCAG	0.162 ± 0.035
CTGAGAAA	0.00608 ± 0.019
TAAACCCA	-0.0858 ± 0.0046
AGAAGTCC	0.0869 ± 0.022
ACAACACA	0.347 ± 0.033
AGTTGCGC	0.0703 ± 0.035
CCACTTCA	0.13 ± 0.034
AAGTGGCG	0.3473 ± 0.0029
CAGGTAGC	-0.062 ± 0.011
ATTCACAA	0.247 ± 0.024
CTAGGATC	-0.255 ± 0.018
AGTTCACC	-0.0448 ± 0.0017
AACTCTCG	-0.128 ± 0.018
ATCACGCA	0.167 ± 0.0099
CGGTGGCA	0.147 ± 0.031
ACACCCCT	0.4 ± 0.027
ACGCGCGG	0.19 ± 0.031
CCGTGAAA	0.222 ± 0.019
GAAATTAA	-0.113 ± 0.044
CGTGTGTC	0.204 ± 0.018
GCCACACC	0.394 ± 0.024
AGTGCGTA	0.146 ± 0.048
CAAGTGTC	0.38 ± 0.031
ATGTGCTG	0.1768 ± 0.001

Sequence	PBM E-score of 8-mer
AACACACC	0.3 ± 0.019
TCGCGCGA	0.3886 ± 0.0024
GAAGGTCC	-0.1794 ± 0.0013
TTGTTAAA	0.199 ± 0.035
ACGCGAAA	0.133 ± 0.039
CGCGAAAG	0.3697 ± 0.0008
AGCTAACG	0.157 ± 0.031
ACATATCC	-0.0724 ± 0.065
ATGAGCAC	-0.247 ± 0.061
CGCACATC	0.298 ± 0.055
CGTGAGAG	0.265 ± 0.0088
ACAACACG	0.251 ± 0.017
CTGTGTTA	0.158 ± 0.045
CAATCATA	-0.102 ± 0.056
CAAAGGTA	-0.133 ± 0.035
CGGTGTGC	0 ± 0.12
ATCACGCC	0.372 ± 0.017
AGCGTGAC	0.3524 ± 0.0023
AGCCAGAG	-0.0902 ± 0.046
CGTGTGGA	0.284 ± 0.0037
ATGTCAGC	0.00315 ± 0.0099
ACAGCTAC	0.115 ± 0.032
GAAGGACA	-0.0775 ± 0.028
CTAGTAGA	-0.0181 ± 0.012
GCAGGGGC	-0.193 ± 0.12

Sequence	PBM E-score of 8-mer
GGTGACCA	0.0575 ± 0.069
CCCTCTCG	0.0695 ± 0.027
CTATCACC	0.431 ± 0.0063
CGTGGCAA	0.122 ± 0.044
AGCGACAC	0.317 ± 0.054
AATGTGAT	0.258 ± 0.039
GGACACCA	0.0777 ± 0.029
CGGTATAC	-0.0592 ± 0.023
AACACGTA	0.34 ± 0.024
CACCAGTA	0.132 ± 0.018
GACCTCTC	-0.109 ± 0.026
GAGACAGC	0.0107 ± 0.051
ATCGTCAT	-0.0319 ± 0.033
CACACCAA	0.3718 ± 0.0018
AGCTAACA	0.209 ± 0.033
AAACGTTG	-0.22 ± 0.042
ATTGCGAA	0.27169 ± 0.00012
ATGACCAG	-0.119 ± 0.011
CTTGGGGA	-0.196 ± 0.039
CCTGTCAC	0.3665 ± 0.0036
ATAGGTGG	0.26 ± 0.051
CCACCTGA	0.172 ± 0.044
CCGTGTTA	0.24 ± 0.041
ATGGCACC	0.387 ± 0.011
AAGTGCCA	0.41 ± 0.0065

Sequence	PBM E-score of 8-mer
GGTGGCAA	0.3882 ± 0.0017
ATAAGTGG	0.124 ± 0.042
CGGTGCGA	0.35 ± 0.017
GGTGCCAA	0.454 ± 0.006
AGTGTGAA	0.48836 ± 0.00035
CACTTGCG	0.376 ± 0.019
ATAGCACG	0.358 ± 0.017
ATTCACAC	0.4763 ± 0.0034
GCCGACCC	-0.256 ± 0.038
CGGTGCTA	0.321 ± 0.0088
GTCTCTCA	0.0943 ± 0.0041
CCATATAC	-0.00383 ± 0.065
AAATAACC	0.0174 ± 0.057
ACACATCC	0.3871 ± 0.0015
CACACCGG	0.135 ± 0.057
CAAGGTAA	0.00125 ± 0.13
CAGTGTCG	0.289 ± 0.0095
ATACTTCC	0.0697 ± 0.018
GATCACGC	0.287 ± 0.017
AATCGCGT	0.169 ± 0.035
TAGTGACA	0.398 ± 0.0059
AAAGTGAT	0.299 ± 0.012
CTAGGTCA	0.00648 ± 0.021
CGGTGTGA	0.451 ± 0.0064
CGGAAGGA	-0.209 ± 0.012

Sequence	PBM E-score of 8-mer
GCACATCC	0.136 ± 0.038
CACTTGTA	0.0949 ± 0.008
GATTGTCA	0.298 ± 0.0064
TAACACAA	0.313 ± 0.0094
ATTATCCG	-0.0296 ± 0.042
CGTGTCAC	0.3865 ± 0.0037
AGTGCGAA	0.4725 ± 0.00067
CTGTCAAA	0.266 ± 0.04
CACGTGTA	0.2502 ± 0.00031
TGTGAACA	0.4216 ± 0.0014
ACACAGTG	0.229 ± 0.005
CACACTCA	0.3814 ± 0.0034
CGCCTAAG	0.0221 ± 0.02
GGGTCTGA	-0.157 ± 0.028
CCACTTGC	0.158 ± 0.056
CTTTCGCC	-0.0672 ± 0.025
CGGTGACG	0.179 ± 0.047
GCTTTCTA	-0.0965 ± 0.11
AGAACACT	0.133 ± 0.04
ATACCTTA	0.0857 ± 0.093
ATTCGCGA	0.389 ± 0.0025
AGCGTTGA	0.102 ± 0.055
GGGGGGCA	-0.327 ± 0.0093
GCGGTAAC	-0.0299 ± 0.029
GCTTAAGC	-0.292 ± 0.0039

Sequence	PBM E-score of 8-mer
GCCGACAC	0.382 ± 0.03
ACACTACG	0.283 ± 0.0065
AGGGTGGC	0.191 ± 0.011
GTAGTCGA	-0.0608 ± 0.0079
AAACCATC	-0.0959 ± 0.018
ACCACCAT	0.1243 ± 0.0012
CGCGACAC	0.375 ± 0.02
AATCACCT	0.311 ± 0.017
ATCACCAT	0.155 ± 0.014
AAATAGGG	-0.0426 ± 0.12
GGTGACGA	0.429 ± 0.013
CTGCCACA	0.226 ± 0.014
ATCTTACC	-0.327 ± 0.021
ACTCTTAG	-0.0903 ± 0.065
CAGATGCG	-0.135 ± 0.048
TCACACAA	0.414 ± 0.015
AATCTTTA	-0.0517 ± 0.059
ATACCTAC	-0.172 ± 0.0048
ATTGTCGG	0.0329 ± 0.01
GCCATAAA	-0.0292 ± 0.012
AATAAGGT	0.0297 ± 0.12
CTTGACCC	-0.326 ± 0.035
CACCTTGA	0.383 ± 0.017
ACCGACCC	0.00535 ± 0.068
GTGTGAAC	0.4888 ± 0.0019

Sequence	PBM E-score of 8-mer
CAAGTGGG	0.211 ± 0.016
ATCCTGCC	-0.0684 ± 0.0044
CTTAACCC	-0.0938 ± 0.018
AACACCGG	0.155 ± 0.04
AGTTAGCA	0.32 ± 0.023
CGTGTGAG	0.363 ± 0.013
CACAACAA	0.278 ± 0.0061
ACCAGGTA	-0.0585 ± 0.034
AACAGCCT	0.145 ± 0.021
CATGTGTC	0.309 ± 0.03
GACCTACA	-0.125 ± 0.019
AAAGTGAC	0.392 ± 0.012
CTCCTAGC	0.0648 ± 0.041
GGTGTTAC	0.4752 ± 0.00012
GCTTGCCC	-0.245 ± 0.0072
CATCACAC	0.4576 ± 0.0032
ACAAGGTG	0.429 ± 0.006
GCACCCGC	0.333 ± 0.012
ATGTGTGG	0.3184 ± 0.0012
CTTCTGGC	-0.0431 ± 0.0062
CACCTCTC	0.419 ± 0.023
ATAACACG	0.325 ± 0.05
AAGGGTGT	0.399 ± 0.018
